CHT allo act: allosteric activators of human choline transporter CHT; Q9GZV3; CHT-expressing cells, membrane potential dye, choline EC20; hits give high values; LV-AA mutant CHT in HEK293 cells; B-score at 10 µM; 0.49% of 310,000 active; AID 488977;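 active means initial fluorescence not abnormally high and integrated response B-score, plate-corrected, over 3 SD above library mean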
Rce1 inh: yeast Ras-converting enzyme inhibition; AID 2563; calls only; Q03530; 0.27% of 290,000 active; yeast membranes, quenched prenylated peptide cleavage fluorescence;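 active means fall in fluorescence gain of 50% or more versus controls, with final raw signal at or below 3038400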;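 further: plate controls were neutral control wells for no effect and wells lacking membranes for full effect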
Kir21 block: Kir2.1 (mouse) channel inhibition; HEK293-Kir2.1, FluxOR thallium flux fluorescence; hits give low values; B-score at 10 µM; 0.85% of 310,000 active;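 active means fluorescence ratio B-score at or below minus 3 SD of library scores, with starting-brightness B-score within 2 SD, cut at about -4.2 in these data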;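 further: channel flux triggered by added potassium and thallium sulfate stimulus; B-score of peak minus minimum fluorescence over baseline after thallium stimulus; more negative B-score means stronger Kir2.1 block with less thallium influx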
TMEM16A inh: mouse TMEM16A channel inhibition, primary screen | Q8BHY3 | HEK293 TMEM16A/YFP iodide influx fluorescence, ionomycin | normalized B-score (activity score, 25-100; higher = stronger inhibition) at 10 µM | 1.2% of 310,000 active | AID 588511;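 active means ratio plate-corrected score three or more library SD toward inhibition, starting fluorescence score within five deviations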;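 further: score derived from kinetic fluorescence span divided by baseline fluorescence per well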
ANO1 activ: activators or potentiators of mouse TMEM16A chloride channel | Q8BHY3 | HEK293 TMEM16A/YFP-H148Q/I152L, iodide quench fluorescence; hits give low values | B-score at 10 µM | 0.3% of 340,000 active | AID 623877;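 active means fluorescence-ratio B-score plate-corrected deviation score at least 3 library SD below zero, with starting fluorescence score within 5 deviations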;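 further: channel opened by trigger with iodide after compound preincubation; score built on the fluorescence ratio of max minus min over baseline; more negative score means more quench and so TMEM16A activation or potentiation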
CHT inh: inhibits the human high affinity choline transporter | Q9GZV3 | CHT-expressing cells, membrane potential dye, choline response; hits give low values | B-score at 10 µM | 0.86% of 310,000 active | AID 488975;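 active means B-score over 3 SD under the library average, and starting fluorescence ratio not unusually high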;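 further: choline stimulus applied at its EC90 after an EC20 pre-addition; B-score computed on integrated fluorescence ratio after choline addition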
CHT activ conf: human CHT activation, confirmatory screen; shares compounds with CHT allo act; CHT-expressing cells, membrane potential dye fluorescence (FDSS); % of choline EC20–EC90 response window; HEK293 expressing CHT LV-AA mutant; choline added at its EC20; activation, % at 10 µM; 91% of 2,500 active; AID 504833;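 active means primary screen active, with duplicate mean activation above negative control mean plus 3 SD, cut at about 11% in these data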
HEK293 MP dye: CHT activator counter-screen hit in parental HEK293 cells. shares compounds with CHT allo act. membrane potential dye fluorescence (FDSS); measured after EC20 choline addition. ratio readout change at 10 µM, hits read low. 62% of 2,500 active. AID 623908;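 active means duplicate-averaged ratio beyond 3 SD from buffer wells, up or down, though filed actives are nearly all decreases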
TMEM16A reconf: TMEM16A (mouse) chloride channel inhibition, re-confirmation | 39% of 2,300 active | inhibition, % at 10 µM | HEK293 TMEM16A/YFP-H148Q, iodide quench fluorescence; ionomycin added to raise cell calcium | shares compounds with TMEM16A inh;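 active means mean duplicate percent inhibition, scaled so buffer wells are 0 and the reference blocker 100, over three buffer SD above buffer mean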
TMEM16A Ca cntr: calcium mobilization counter-screen hit for TMEM16A inhibitor series; shares compounds with TMEM16A inh; TMEM16A/YFP HEK293, Fluo4 calcium mobilization; calcium response (% of ionomycin), % at 10 µM; 2% of 2,300 active; AID 652231;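 active means duplicate-averaged calcium signal over 20% of the ionomycin maximum, relative to buffer baseline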;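 further: each well's signal is peak minus trough fluorescence divided by its pre-addition baseline; 0% = buffer wells and 100% = ionomycin wells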
YFP-HEK293 quench: acts in parental YFP-HEK293 cells lacking TMEM16A, counter-screen | shares compounds with TMEM16A inh | YFP ratio F(max-min)/F0 at 10 µM | 2,300 tested, under 10 active | iodide YFP quench, ionomycin;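 active means yellow fluorescent protein signal ratio exceeding the buffer control mean by over 5 SD of those controls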;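 further: ratio is mean of duplicate wells from kinetic YFP trace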
ClC-1 inh: blocks the rat ClC-1 voltage-dependent chloride channel | shares compounds with TMEM16A inh | CHO ClC-1-YFP, iodide influx fluorescence quench; iodide control reads 0, buffer control 100 | AID 652236 | 2,300 tested, under 10 active | ratio percent, % at 10 µM;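 active means duplicate-mean ratio percent above the mean of iodide-only control wells, which defines zero, plus 5 of their SD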;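 further: higher percent means stronger block of ClC-1 iodide influx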
The depositor's hits bear a star; i = inactive; . = not tested or not shown. Rows were chosen to be rich in hits. Some 3.2% of all compounds tested hit in one or more screens of this group.

SMILES	CHT allo act	Rce1 inh	Kir21 block	TMEM16A inh	ANO1 activ	CHT inh	TMEM16A reconf	TMEM16A Ca cntr	YFP-HEK293 quench	ClC-1 inh	others
CCC(C)(C)n1nnnc1CN(Cc1ccc(Cl)cc1)Cc1ccco1	i	i	-5.1*	25*	i	i	22%*	i	-1.1	-16
CC(C)c1nc(SCC(=O)Nc2nc3c(s2)CCCC3)c2ccccc2n1	9*	i	-0.28	25*	i	i	i	i	-1.1	-10	CHT activ conf=28*;HEK293 MP dye=i
Cc1cc(N=Nc2ccccc2C(=O)O)c(C)c(C)c1O	i	i	2.4	i	i	i	53%*	i	-1.2	-18
CC(C)N(Cc1ccccc1)C(=O)COc1ccccc1	i	i	0.24	i	i	i	.	.	.	.
CC(C)(C)NS(=O)(=O)c1ccc(NC(=O)Cc2ccccc2[N+](=O)[O-])cc1	i	i	-2.2	i	i	i	.	.	.	.
Cc1cc(C)n2c(Nc3ccc4c(c3)OCCO4)c(-c3ccc(C)o3)nc2n1	9.7*	i	0.41	i	i	i	i	i	-1.2	0	CHT activ conf=83*;HEK293 MP dye=-50*
Cc1cc(C(=O)OC(C)C(=O)Nc2nc(-c3ccccc3)cs2)c(C)o1 (configuration not stated)	i	i	-0.07	25*	i	i	i	i	-0.94	-12
Cc1oc(-c2cccc3ccccc23)nc1CN1CCC[C@H]1CO	i	i	-1.9	i	i	i	.	.	.	.
CCOc1c(Cl)cc(C(=O)Nc2ccccc2C(=O)O)cc1Cl	i	i	1.6	100*	i	i	50%*	i	-0.88	-7
CCC1(CC)NC(=O)N(CC(=O)OC(C)C(=O)Nc2ccc(NC(C)=O)cc2)C1=O (configuration not stated)	i	i	-0.06	i	i	i	.	.	.	.
c1ccc(-c2nc(-n3nc4ccccc4n3)nc3ccccc23)cc1	i	i	1.3	100*	i	i	i	i	-1	-6
O=C(CSc1ccccc1)Nc1ccc(Cl)c(S(=O)(=O)N2CCOCC2)c1	.	.	.	.	i	.	.	.	.	.
CC(=O)N1CCc2cc(S(=O)(=O)C(C)CC(=O)Nc3ccc(OC(F)(F)F)cc3)ccc21 (configuration not stated)	i	i	0.58	i	i	i	.	.	.	.
CC(OC(=O)c1ccc(S(=O)(=O)N2CCCCC2)cc1)C(=O)Nc1ccc(C(N)=O)cc1 (configuration not stated)	.	.	.	.	i	.	.	.	.	.
Cc1ccc(Oc2ccccc2NC(=O)CSCC(=O)Nc2cc(C)on2)cc1	i	i	-3.9	i	i	i	22%*	i	-1	-11	CHT activ conf=0;HEK293 MP dye=i
O=C(CN1C(=O)NC2(CCCCC2)C1=O)Oc1ccc2ccc(=O)oc2c1	.	.	.	.	i	.	.	.	.	.
C/C(=N\NC(=O)c1ccccc1)c1cccc(Br)c1	i	i	1.6	i	i	i	.	.	.	.	CHT activ conf=5;HEK293 MP dye=i
Brc1ccc2ncnc(NCc3ccccc3)c2c1	i	i	0.65	i	i	i	.	.	.	.
CCOC(=O)c1ccc(NC(=O)CCS(=O)(=O)c2cccc3nonc23)cc1	i	i	0.1	i	i	i	.	.	.	.
CCCCNc1cc(C)nc(NCc2ccccc2)n1	9.2*	i	-12*	25*	i	i	34%*	22%*	-1.2	-24	CHT activ conf=33*;HEK293 MP dye=i
O=c1c2c3c(sc2nc2n1CCC2)CCCCC3	i	i	-1.8	i	i	i	.	.	.	.
N=c1c2c3c(sc2ncn1Cc1ccccc1)CCCC3	i	i	-0.47	i	i	i	.	.	.	.
CC(C)(C)c1csc(SCC(=O)Nc2ccc(Cl)cn2)n1	i	i	-0.48	100*	i	i	i	i	-1.2	-5
CCOc1ccc(S(=O)(=O)N2c3ccccc3CC2C)cc1 (configuration not stated)	i	i	-0.6	100*	i	i	i	i	-1.1	-8	CHT activ conf=39*;HEK293 MP dye=i
CCOc1ccc(-c2[nH]ncc2Oc2cccc(OC)c2)c(O)c1	i	i	0.02	100*	i	i	i	i	-1	-10
SMILES	CHT allo act	Rce1 inh	Kir21 block	TMEM16A inh	ANO1 activ	CHT inh	TMEM16A reconf	TMEM16A Ca cntr	YFP-HEK293 quench	ClC-1 inh	others
Cc1cc(=O)[nH]c(N/N=C/c2c(C)nn(-c3ccccc3)c2Cl)n1	i	i	0.92	i	i	i	.	.	.	.
CCOC(=O)c1ccccc1NC(=O)CSc1nnc(COc2ccccc2C)n1C	i	i	-2.7	25*	i	i	i	i	-1.2	-8
c1ccc(-c2nc(CSc3nnc(-c4cccs4)o3)cs2)cc1	i	i	1	100*	i	i	i	i	-1.2	-4
CCCCN(C)CCn1c(=S)[nH]c2ccc(N3CCOCC3)cc2c1=O	i	i	-1.9	25*	i	i	i	i	-0.9	-6
COc1ccc2cc3cc(C(=O)N4CCN(Cc5ccc6c(c5)OCO6)CC4)oc3nc2c1	i	i	-0.74	25*	i	i	i	i	-1.1	-4
CC(C#N)Sc1ccc(S(=O)(=O)N(C)C2CCCCC2)cn1 (configuration not stated)	.	.	.	.	i	.	.	.	.	.
Cc1cc(C(=O)NC2CCCc3c2cnn3-c2cccc(C)c2C)no1 (configuration not stated)	i	i	-0.04	25*	i	i	i	i	-0.79	-11
